Assay outcomes from PubChem.
VACV E9 pol inh: blocks vaccinia virus processive DNA synthesis. normalized absorbance, % (test concentration not listed). in vitro processive DNA synthesis, absorbance read-out; stronger effect = lower value. actives 0.94% (n = 46,000); in the data active = normalized absorbance mostly below about 85%, no sharp cut-off; inactive = mostly above about 86%
Active calls of the source: *. The entries come from a sample that favours hits as a whole.

SMILES | VACV E9 pol inh
Cc1nonc1NC(=O)c1cccs1 | 100
O=C(NCCCN1CCCCC1)c1ccc2nc(N3CCCCC3)sc2c1 | 97
Cc1ccccc1CN1C(=O)/C(=C\c2ccc(C(=O)N3CCOCC3)cc2)Sc2ccccc21 | 101
CN(C)/C=C/C=C1C(=O)CCCC1=O | 45*
Cc1cc2ncn(Cc3ccccc3C)c2cc1C | 98
O=C(O)c1ccccc1NCCO | 90
C[C@H](c1ccccc1)N1C(=O)CC[C@H]2CC(=O)CC[C@@H]21 | 102
Cc1cc(-c2nc3ncccc3o2)ccc1NC(=O)C(C)(C)Oc1ccc(Cl)cc1 | 94
COC(=O)c1cc2ccc3c(c2oc1=O)CN(Cc1ccccc1)CO3 | 105
O=C(Nc1ccccc1-c1nc2ccccc2[nH]1)C1=COCCO1 | 92
c1ccc(-c2nnc(-c3ccccc3)o2)cc1 | 99
CCc1ccc(NC(=O)CSc2nncn3c2cc2occc23)cc1 | 102
CC1=CCC2(C(=O)OC(C)(C)OC2=O)C(c2ccc(Br)cc2)C1 (configuration not stated) | 99
COCCN1C(=O)c2ccccc2C(C(=O)N2CCCC2)C1c1c[nH]c2ccccc12 (configuration not stated) | 106
CCOC(=O)N1CCN(C(=O)c2ccc3c(c2)sc2nc(-c4ccc(OC)cc4)cn23)CC1 | 99
N#Cc1ccsc1NC(=O)c1cccs1 | 100
COc1ccc(S(=O)(=O)Cc2ccc(C(=O)N3CCOCC3)o2)cc1 | 98
NC(Cc1ccccc1F)C(=O)O (configuration not stated) | 99
CC(C)C1Cc2c(sc3nc(SCc4ccc(Cl)c(Cl)c4)nc(N)c23)CO1 (configuration not stated) | 100
Cc1ccc(-n2ncc3c(=O)[nH]c(SCc4ccccc4)nc32)cc1 | 82
COc1cc2cc(C)nc(C)c2cc1OC | 68*
CCN(CC)c1ccc(/C=C2/C(=O)N=C(N)N2C)cc1 | 100
NC(=O)c1cc2ccccc2oc1=Nc1ccc(Br)cc1 | 112
Cc1ccc(C)n1-c1cccc(N)c1 | 100
Cc1nn(S(=O)c2ccc3ccccc3c2)c(C)c1Sc1ccc(Cl)cc1 (configuration not stated) | 99
SMILES | VACV E9 pol inh
Oc1ccc(N=c2cc(-c3ccccc3)oc3ccc(Cl)cc23)cc1 | 98
CCc1c(C)c2cc3c(-c4ccccc4)coc3cc2oc1=O | 116
CCN(CC)c1ccc(N2C(=O)/C(=C/c3ccccc3)SC2=S)cc1 | 101
Cc1c(C)n(CC(O)CNC2CCCC2)c2ccccc12 (configuration not stated) | 97
O=C(CSc1nc2ccccc2[nH]1)N1CCCc2ccccc21 | 95
CC1CCN(CCCNC(=O)c2cc3c(=O)n(C)c4ccccc4c3s2)CC1 | 59*
O=C(OCCO)c1cccc2c1-c1ccccc1C2=O | 74*
CC1Cc2ccccc2N1C(=O)COC(=O)c1ccccc1 (configuration not stated) | 101
Cc1cc(Nc2ccccc2)n(-c2ccccc2C(=O)O)n1 | 86*
CN(C)c1ccc(/C=C2/N=C(c3ccccc3)OC2=O)cc1 | 101
COC(=O)CSc1nnc(-c2c[nH]c3ccccc23)n1C | 99
O=C(c1ccc(-c2ccccc2)s1)N1CCOCC1 | 93
O=C(O)CN1C(=O)c2cccc3cccc(c23)C1=O | 100
CCCN(Cc1cccs1)C(=O)NC12CC3CC(CC(C3)C1)C2 | 99
O=c1[nH]c2ccccc2cc1-c1noc(-c2ccccc2)n1 | 97
CCN1/C(=c2/sc3nc4ccccc4n3c2=O)Sc2ccc(OC)cc21 | 99
Cc1cc(C)nc(/N=C(/N)NO)n1 | 100
O=C(CSc1nnc(NC(=O)c2cccs2)s1)Nc1ccccc1F | 97
COc1ccc(N=Cc2cn(-c3ccc(OC)cc3)cc2C=Nc2ccc(OC)cc2)cc1 | 68
Cc1ccc2oc(=O)c3cc(C(=O)Nc4ccc5c(C)cc(=O)oc5c4)sc3c2c1 | 104
CCN1CCN(CCCNC(=O)c2ccc3nc(/C=C(\O)c4ccc(OC)cc4)c(=O)[nH]c3c2)CC1 | 48*
Cc1sc2c(c1C)c(=O)nc1n2C(c2ccccc2)C=CS1 (configuration not stated) | 101
COC(=O)c1ccc(-n2c(C)ccc2C)cc1 | 98
O=C(CCSc1ccc2ccccc2n1)NCCc1ccccc1 | 100
Cc1ccc(-n2cnc3ccccc32)cc1 | 86
SMILES | VACV E9 pol inh
COc1ccc(Nc2cc(C(F)(F)F)ccc2Cl)c(C(=O)O)c1 | 60*
O=C(/C=C/c1ccc(Br)o1)/C=C/c1ccc(Br)o1 | 49*
CC(C)(C)NC(=O)N1CCOCC1 | 83
CN(C)C=NC(=O)c1ccc(-c2cccs2)s1 | 80*
Brc1cc(Br)c2nc(-c3nccs3)ccc2c1 | 102
O=C1CC(c2cccc(O)c2)Nc2ccc3ccccc3c21 (configuration not stated) | 62*
N#Cc1c(/N=C/c2cc(Cl)cc(Cl)c2O)sc2c1CCC2 | 100
NC(=O)c1ccc(-c2nnc(-c3ccccc3)o2)cc1 | 94
c1ccc(-c2cn3c(nc4ccccc43)s2)cc1 | 80*
COC(=O)c1ccc(NN)cc1 | 81*
O=C(O)c1ccc2c(c1)NC(=O)C1CCCN21 (configuration not stated) | 48*
Cc1cc2nnc(SCC(=O)NCC(C)C)n2c2ccccc12 | 106
Cc1ccc(C)c(CSc2nncn3c2cc2occc23)c1 | 91
CN(C)CCc1cc2c(c3c1ccc1ccccc13)OCO2 | 11*
O=C1c2cccc3cccc(c23)C(=O)N1c1ccc(O)cc1 | 96
